Over roughly 33,000 sequences, “normalized occupancy” has its median near 0.075; the highest 2% begin near 0.095. The list comes from a sample in which the highest values are over-represented; it also holds similar and randomly drawn sequences.
Target: MaxL homodimer (Homo sapiens, UniProt P61244 1-160)
Experiment: universal protein-binding microarray (PBM); PBS-based mixture, 10 nM His-tagged protein dimer, 2% milk, 200 ng/uL BSA, 50 ng/uL salmon testes DNA, 0.02% TX-100; detection with Alexa 488 anti-His antibody;; high values mean tight binding
Settings: protein: recombinant; tags: C-terminal His-tag (pET21a); chain copies: 2; dsDNA, one strand shown
Method in brief: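 Agilent 4 x 44 K arrays carrying the 'all 10-mer' universal design were incubated with His-tagged protein dimer at 10 nM. Protein that bound was tagged using fluorophore-conjugated anti-His antibody at 10 ng/μL, and a GenePix 4400A scanned the arrays to give an intensity for every 8-mer. Each binding occupancy value expresses an intensity relative to the top-ranked intensity.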

MaxL homodimer, sequence (P61244 whole entry): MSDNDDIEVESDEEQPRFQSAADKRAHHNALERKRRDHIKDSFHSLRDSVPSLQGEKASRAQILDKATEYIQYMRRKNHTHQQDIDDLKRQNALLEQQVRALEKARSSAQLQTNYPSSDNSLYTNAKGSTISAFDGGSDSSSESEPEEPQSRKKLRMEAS

Row | Sequence | binding signal [normalized occupancy]
1 | ACCTTCAA | 0.0719
2 | GGTAACCA | 0.0775
3 | ACATGCTA | 0.106
4 | CCACATTA | 0.093
5 | GCAGAATA | 0.0753
6 | AAATGGGT | 0.0763
7 | ACATCCGC | 0.0795
8 | ACGTGGTC | 0.106
9 | CCACGAGA | 0.1
10 | GAGCGTGA | 0.0923
11 | CGTGGTCC | 0.0896
12 | GAGGAGAA | 0.0783
13 | GCCCACCC | 0.087
14 | CATGAGGG | 0.109
15 | AAGACTAT | 0.0779
16 | AATGCTCG | 0.0783
17 | AGAGCCGA | 0.0723
18 | ACGTGTTA | 0.109
19 | TATAAGAA | 0.0821
20 | ATTCAGCA | 0.0725
21 | GAATGCCC | 0.0765
22 | GCGTTCAC | 0.0758
23 | CGTGCTCC | 0.085
24 | CCCATACA | 0.0836
25 | CGCTGACA | 0.0773

Row | Sequence | binding signal [normalized occupancy]
26 | CCGTGGCC | 0.0738
27 | AGGAGACA | 0.084
28 | GTATATCA | 0.0787
29 | ACATGTGC | 0.197
30 | CCGCCCTA | 0.0723
31 | CCTTTATA | 0.0822
32 | AACGTGCG | 0.108
33 | CAAGCGAA | 0.0755
34 | GTAGTAAA | 0.0757
35 | AAGAGGGC | 0.0738
36 | CCATGCGC | 0.121
37 | ACATGGGC | 0.0848
38 | GAGAAGGA | 0.0733
39 | GTGTGATA | 0.0856
40 | CGCGCGCA | 0.075
41 | CAGCATAG | 0.0739
42 | AGCATAAC | 0.0787
43 | GTCATGAC | 0.0806
44 | GATGATAA | 0.078
45 | CCCATGGC | 0.0849
46 | GTGTGGGA | 0.0899
47 | CTATGCAC | 0.0874
48 | AAGCGTGA | 0.0961
49 | CCTGGGAC | 0.0732
50 | AAATAGTT | 0.0744

Row | Sequence | binding signal [normalized occupancy]
51 | ATGTAGGC | 0.0776
52 | CCGATAAA | 0.0723
53 | AACACGTG | 0.706
54 | GAGTGCAC | 0.082
55 | AAGGCATT | 0.0725
56 | AGTGACCA | 0.0753
57 | ATAACATG | 0.0981
58 | GCCGTGGA | 0.0736
59 | CCTAGAAC | 0.0744
60 | GACGTGTA | 0.0816
61 | GCACGAAA | 0.078
62 | GATGTGCC | 0.0796
63 | ACGTGCCG | 0.0929
64 | AGAGCATA | 0.0815
65 | CACGTGAA | 0.231
66 | GACACTTA | 0.0771
67 | ACATGAAT | 0.0965
68 | GCACACGA | 0.0896
69 | AGCGCGTG | 0.117
70 | CCACCACG | 0.0914
71 | CCGCGTGA | 0.142
72 | GAGCACGC | 0.094
73 | AAGTGTGG | 0.0819
74 | TAGTGGCA | 0.0787
75 | ACAACATC | 0.0778

Row | Sequence | binding signal [normalized occupancy]
76 | ATCATGGA | 0.0834
77 | CTCGCCTC | 0.0748
78 | CATCATGC | 0.0995
79 | GTTGTTTA | 0.0784
80 | AGGTGGAT | 0.08
81 | ATAGCGCC | 0.0747
82 | ACGCGTCA | 0.0796
83 | ACGTGGTG | 0.1
84 | ACCATATA | 0.0814
85 | AATGGGGG | 0.0803
86 | AGATGACT | 0.0724
87 | AGACATGA | 0.0878
88 | CCACGCGG | 0.32
89 | AATCGGGA | 0.0782
90 | AGGCGTCG | 0.0733
91 | CGGCGTGA | 0.0839
92 | CCAGGTCG | 0.0731
93 | CACCCACG | 0.0964
94 | AACATGTC | 0.087
95 | CTATTTTC | 0.0775
96 | ATGCGTAG | 0.0832
97 | CCACACAC | 0.0837
98 | CCACGAGG | 0.182
99 | ATTCACCG | 0.0732
100 | CATGCGTA | 0.122

Row | Sequence | binding signal [normalized occupancy]
101 | ACACGTAT | 0.0833
102 | AAATAAAA | 0.079
103 | GGCGTTCA | 0.0718
104 | CGACAGCA | 0.0797
105 | GCATGCCC | 0.105
106 | CAAGCGCG | 0.0759
107 | ACCGATAC | 0.075
108 | ACGCGCGC | 0.0821
109 | CGCCGAAA | 0.0723
110 | ACGGTTAA | 0.0751
111 | ATACAAGG | 0.0755
112 | GTTAGACA | 0.0808
113 | ATGACATG | 0.0993
114 | GGTGGGAC | 0.0719
115 | CTGCACGC | 0.0997
116 | AATGCTTC | 0.0816
117 | CTTTTTGA | 0.0761
118 | AACATCTG | 0.0767
119 | CTCCTTCC | 0.081
120 | ATTATTTG | 0.0793
121 | AGCTGTTA | 0.0759
122 | ACAACACC | 0.0812
123 | ACATGCCA | 0.0967
124 | CTCCCGCC | 0.0726
125 | CACGGGGA | 0.0894

Row | Sequence | binding signal [normalized occupancy]
126 | AGTGTGTG | 0.0828
127 | GAGTGAGA | 0.0795
128 | CCGCGTAA | 0.0729
129 | CGTAGCAG | 0.0734
130 | AGACGTTC | 0.0744
131 | CACTGCTG | 0.0746
132 | GGTCGGAC | 0.0772
133 | CAACTATG | 0.0846
134 | AGCGTGAT | 0.1
135 | ATGTCACG | 0.101
136 | CAACATCG | 0.0784
137 | GCATGGGA | 0.0967
138 | CCCCACGC | 0.0979
139 | AGCATGCG | 0.124
140 | ATAAAAGG | 0.0778
141 | CAGCCGCA | 0.0718
142 | ATGGCATC | 0.0919
143 | ACACGATC | 0.0822
144 | AGTGTGGC | 0.0795
145 | ACCGTGCT | 0.0773
146 | CAACGTGA | 0.118
147 | GTTCTCCA | 0.0767
148 | AGCATATG | 0.103
149 | GCGTGCAC | 0.109
150 | CTTGTCAC | 0.0759

Row | Sequence | binding signal [normalized occupancy]
151 | CGTGGTCA | 0.102
152 | GAAGGTGC | 0.0733
153 | AACCACCA | 0.0807
154 | CGTGATCC | 0.0811
155 | ATTGGCGC | 0.0745
156 | AAGTATAG | 0.0813
157 | AATCACGT | 0.099
158 | ATGTGTCC | 0.0851
159 | CACGTGAC | 0.464
160 | CCGCATCA | 0.0853
161 | CTTAGGCA | 0.0777
162 | ACACCAAG | 0.0798
163 | CAAATGAG | 0.0793
164 | AAATGGTA | 0.0806
165 | ATATGCTG | 0.0875
166 | AAACGAGG | 0.081
167 | TATGCGGA | 0.0786
168 | CCCCGTTA | 0.0766
169 | ATGTTGTG | 0.0817
170 | TGGCTAAA | 0.074
171 | AAGCACTA | 0.0755
172 | ATTCCACG | 0.0964

Source: publication PMC4242493, “Sequence specificity incompletely defines the genome-wide occupancy of Myc”
